Results reported in article PMC9911399, “Two distinct binding modes provide the RNA-binding protein RbFox with extraordinary sequence specificity”.
Residue numbers refer to the chain shown, from its start. Whole data set: some 16,000 sequences, median “ka relative to ugcaugu” near 0.0091, cut for the highest 2% near 0.032. Shown is part of a subset that was picked to be rich in the highest values.

B1: UGCGAUA (DNA:RNA)
RNA: GGGAGACCGGAAUUCAGAUUGUCCUGCGAUAUUAAAUCCCGUCGUAGCCACCA
DNA 1: CAATCTGAATTCCGGTCTCCC
DNA 2: TGGTGGCTACGACGGGATT
B2: UUGAGCA (DNA:RNA)
RNA: B1 RNA with G26U, C27G, G28A, A29G, U30C
DNA 1: CAATCTGAATTCCGGTCTCCC
DNA 2: TGGTGGCTACGACGGGATT
B3: CUUUUUG (DNA:RNA)
RNA: B1 RNA with U25C, G26U, C27U, G28U, A29U, A31G
DNA 1: CAATCTGAATTCCGGTCTCCC
DNA 2: TGGTGGCTACGACGGGATT
B4: UCAACCU (DNA:RNA)
RNA: B1 RNA with G26C, C27A, G28A, A29C, U30C, A31U
DNA 1: CAATCTGAATTCCGGTCTCCC
DNA 2: TGGTGGCTACGACGGGATT
B5: UACCUGU (DNA:RNA)
RNA: B1 RNA with G26A, G28C, A29U, U30G, A31U
DNA 1: CAATCTGAATTCCGGTCTCCC
DNA 2: TGGTGGCTACGACGGGATT
B6: AGGGCGU (DNA:RNA)
RNA: B1 RNA with U25A, C27G, A29C, U30G, A31U
DNA 1: CAATCTGAATTCCGGTCTCCC
DNA 2: TGGTGGCTACGACGGGATT
B7: GUUUUGU (DNA:RNA)
RNA: GGGAGACCGGAAUUCAGAUUGUCCGUUUUGUUUAAAUCCCGUCGUAGCCACCA
DNA 1: CAATCTGAATTCCGGTCTCCC
DNA 2: TGGTGGCTACGACGGGATT
B8: AAUCCAC (DNA:RNA)
RNA: B7 RNA with G25A, U26A, U28C, U29C, G30A, U31C
DNA 1: CAATCTGAATTCCGGTCTCCC
DNA 2: TGGTGGCTACGACGGGATT
B9: CUGUGCA (DNA:RNA)
RNA: B7 RNA with G25C, U27G, U29G, G30C, U31A
DNA 1: CAATCTGAATTCCGGTCTCCC
DNA 2: TGGTGGCTACGACGGGATT
B10: GGGUGCA (DNA:RNA)
RNA: B7 RNA with U26G, U27G, U29G, G30C, U31A
DNA 1: CAATCTGAATTCCGGTCTCCC
DNA 2: TGGTGGCTACGACGGGATT
B11: CCGUGCA (DNA:RNA)
RNA: B7 RNA with G25C, U26C, U27G, U29G, G30C, U31A
DNA 1: CAATCTGAATTCCGGTCTCCC
DNA 2: TGGTGGCTACGACGGGATT
B12: UGCAUUA (DNA:RNA)
RNA: B1 RNA with G28A, A29U
DNA 1: CAATCTGAATTCCGGTCTCCC
DNA 2: TGGTGGCTACGACGGGATT
B13: UGCAUUC (DNA:RNA)
RNA: B1 RNA with G28A, A29U, A31C
DNA 1: CAATCTGAATTCCGGTCTCCC
DNA 2: TGGTGGCTACGACGGGATT
B14: UGCAGCA (DNA:RNA)
RNA: B1 RNA with G28A, A29G, U30C
DNA 1: CAATCTGAATTCCGGTCTCCC
DNA 2: TGGTGGCTACGACGGGATT
B15: CGGUGCA (DNA:RNA)
RNA: B1 RNA with U25C, C27G, G28U, A29G, U30C
DNA 1: CAATCTGAATTCCGGTCTCCC
DNA 2: TGGTGGCTACGACGGGATT
B16: UGGUGCA (DNA:RNA)
RNA: B1 RNA with C27G, G28U, A29G, U30C
DNA 1: CAATCTGAATTCCGGTCTCCC
DNA 2: TGGTGGCTACGACGGGATT
B17: UGCUGCA (DNA:RNA)
RNA: B1 RNA with G28U, A29G, U30C
DNA 1: CAATCTGAATTCCGGTCTCCC
DNA 2: TGGTGGCTACGACGGGATT
B18: GGUGCAU (DNA:RNA)
RNA: B7 RNA with U26G, U28G, U29C, G30A
DNA 1: CAATCTGAATTCCGGTCTCCC
DNA 2: TGGTGGCTACGACGGGATT
B19: UCCUGCA (DNA:RNA)
RNA: B1 RNA with G26C, G28U, A29G, U30C
DNA 1: CAATCTGAATTCCGGTCTCCC
DNA 2: TGGTGGCTACGACGGGATT
B20: UGCAUUG (DNA:RNA)
RNA: B1 RNA with G28A, A29U, A31G
DNA 1: CAATCTGAATTCCGGTCTCCC
DNA 2: TGGTGGCTACGACGGGATT
B21: CUGUGUG (DNA:RNA)
RNA: B7 RNA with G25C, U27G, U29G, G30U, U31G
DNA 1: CAATCTGAATTCCGGTCTCCC
DNA 2: TGGTGGCTACGACGGGATT
B22: ACUCAGC (DNA:RNA)
RNA: B7 RNA with G25A, U26C, U28C, U29A, U31C
DNA 1: CAATCTGAATTCCGGTCTCCC
DNA 2: TGGTGGCTACGACGGGATT
B23: GUAGGCC (DNA:RNA)
RNA: B7 RNA with U27A, U28G, U29G, G30C, U31C
DNA 1: CAATCTGAATTCCGGTCTCCC
DNA 2: TGGTGGCTACGACGGGATT
B24: UAAAGUG (DNA:RNA)
RNA: B1 RNA with G26A, C27A, G28A, A29G, A31G
DNA 1: CAATCTGAATTCCGGTCTCCC
DNA 2: TGGTGGCTACGACGGGATT
B25: CACUAAU (DNA:RNA)
RNA: B7 RNA with G25C, U26A, U27C, U29A, G30A
DNA 1: CAATCTGAATTCCGGTCTCCC
DNA 2: TGGTGGCTACGACGGGATT
B26: UACCGCC (DNA:RNA)
RNA: B1 RNA with G26A, G28C, A29G, U30C, A31C
DNA 1: CAATCTGAATTCCGGTCTCCC
DNA 2: TGGTGGCTACGACGGGATT
B27: AAUUCUA (DNA:RNA)
RNA: B7 RNA with G25A, U26A, U29C, G30U, U31A
DNA 1: CAATCTGAATTCCGGTCTCCC
DNA 2: TGGTGGCTACGACGGGATT
B28: UGCAUCC (DNA:RNA)
RNA: B1 RNA with G28A, A29U, U30C, A31C
DNA 1: CAATCTGAATTCCGGTCTCCC
DNA 2: TGGTGGCTACGACGGGATT
B29: UGCAUCA (DNA:RNA)
RNA: B1 RNA with G28A, A29U, U30C
DNA 1: CAATCTGAATTCCGGTCTCCC
DNA 2: TGGTGGCTACGACGGGATT
B30: UGCAUCG (DNA:RNA)
RNA: B1 RNA with G28A, A29U, U30C, A31G
DNA 1: CAATCTGAATTCCGGTCTCCC
DNA 2: TGGTGGCTACGACGGGATT
B31: AGGGCCC (DNA:RNA)
RNA: B1 RNA with U25A, C27G, A29C, U30C, A31C
DNA 1: CAATCTGAATTCCGGTCTCCC
DNA 2: TGGTGGCTACGACGGGATT

Each binder was assayed against T1, RBFOX1 RRM (Homo sapiens, UniProt Q9NWB1 109-208) (assay: EMSA; HiTS-Eq, 1 nM pool, 10 min; buffer printed only for the single-RNA assays: 10 mM Tris pH 7.5, 150 mM NaCl, 3.4 mM EDTA, 0.001% NP-40, 30 C). Settings: tags: His6 N-terminal (pET28a); label: 5' 32P.
T1 sequence: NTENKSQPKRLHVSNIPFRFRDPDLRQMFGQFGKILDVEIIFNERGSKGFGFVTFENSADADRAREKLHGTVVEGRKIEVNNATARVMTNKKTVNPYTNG
Outline: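 A pool of RNA with 7 randomized nucleotides, 5′-radiolabelled and with DNA-annealed flanks, was equilibrated at 1 nM for 10 min in 50 µL with purified RbFox RRM, wild type or mutant, across increasing protein concentrations. Free RNA was separated by 8% native PAGE, excised, reverse-transcribed, barcoded by PCR and sequenced. Relative association constants were obtained from read-count changes of each RNA species versus the control reaction and normalised to the cognate motif.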

Binder | binding signal
B1 | 0.017 KA relative to UGCAUGU
B2 | 0.0174 KA relative to UGCAUGU
B3 | 0.0263 KA relative to UGCAUGU
B4 | 0.00233 KA relative to UGCAUGU
B5 | 0.0129 KA relative to UGCAUGU
B6 | 0.0222 KA relative to UGCAUGU
B7 | 0.0195 KA relative to UGCAUGU
B8 | 0.000933 KA relative to UGCAUGU
B9 | 0.0239 KA relative to UGCAUGU
B10 | 0.0415 KA relative to UGCAUGU
B11 | 0.017 KA relative to UGCAUGU
B12 | 0.0146 KA relative to UGCAUGU
B13 | 0.0105 KA relative to UGCAUGU
B14 | 0.0136 KA relative to UGCAUGU
B15 | 0.0194 KA relative to UGCAUGU
B16 | 0.0327 KA relative to UGCAUGU

Binder | binding signal
B17 | 0.0343 KA relative to UGCAUGU
B18 | 0.0241 KA relative to UGCAUGU
B19 | 0.0135 KA relative to UGCAUGU
B20 | 0.0355 KA relative to UGCAUGU
B21 | 0.027 KA relative to UGCAUGU
B22 | 0.00534 KA relative to UGCAUGU
B23 | 0.00837 KA relative to UGCAUGU
B24 | 0.00935 KA relative to UGCAUGU
B25 | 0.00175 KA relative to UGCAUGU
B26 | 0.00921 KA relative to UGCAUGU
B27 | 0.00109 KA relative to UGCAUGU
B28 | 0.0337 KA relative to UGCAUGU
B29 | 0.0118 KA relative to UGCAUGU
B30 | 0.0295 KA relative to UGCAUGU
B31 | 0.0184 KA relative to UGCAUGU
